Our source for the Potency and activity, negative = inhibition values is PubChem BioAssay (Tox21).

Results filed as inconclusive are left out. A call without a number means that no potency is given here. Values without a mark were called inactive. The source made the active and inactive calls. The call rests on the fitted dose curve.

The target in the assay is 5-hydroxytryptamine receptor 2A (Homo sapiens) (UniProt P28223). The assay can be described thus: 5-hydroxytryptamine receptor 2A (HTR2A) small molecule antagonists, cell-based qHTS assay (AID 1963586). Further: nearly all actives have a fitted effect of over 45% in size. Particulars: HTR2A-CHO cells, DOI-induced calcium flux, fluorescence; series mostly up to 61.5 µM. The method, boiled down: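 Antagonist-mode intracellular calcium assay: DOI (4 nM) added after 5 min compound pre-incubation at room temperature to dye-loaded HTR2A-CHO cells. Fluorescence followed for 3 min, sampled every second.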
5-hydroxytryptamine receptor 2A (Homo sapiens), sequence (P28223 whole entry, looked up): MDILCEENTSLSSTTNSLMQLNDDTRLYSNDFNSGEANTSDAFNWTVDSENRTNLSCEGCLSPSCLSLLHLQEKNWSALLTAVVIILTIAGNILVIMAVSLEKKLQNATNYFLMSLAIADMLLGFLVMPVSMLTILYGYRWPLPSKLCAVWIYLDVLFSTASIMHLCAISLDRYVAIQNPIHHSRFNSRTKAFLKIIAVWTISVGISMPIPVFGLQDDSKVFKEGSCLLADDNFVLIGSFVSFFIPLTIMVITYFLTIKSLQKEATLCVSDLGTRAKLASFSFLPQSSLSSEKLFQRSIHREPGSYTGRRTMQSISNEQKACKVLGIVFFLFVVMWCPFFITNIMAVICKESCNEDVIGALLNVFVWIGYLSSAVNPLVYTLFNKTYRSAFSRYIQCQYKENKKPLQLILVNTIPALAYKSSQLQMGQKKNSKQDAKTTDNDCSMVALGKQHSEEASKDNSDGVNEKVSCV
A general note: Quantitative high-throughput screening tests each substance at several concentrations.
Potency means the concentration at half of the fitted maximal effect.

Regarding `C=CC(=O)OCCOC(=O)CCC(=O)O`, the Potency entry was “inactive”.
With `C[N+]1(C)CCCC(OC(=O)C(O)(c2ccccc2)c2ccccc2)C1` (stereo unspecified), the Potency result is “inactive”.
For `CCCCCCCCN`, the Potency result is “inactive”.
`Cc1ccc2c(c1)C(=O)c1ccccc1C2=O`: the Potency result was “inactive”.
The same measure, in the same setting: then `Cc1nc(C)nc(N2C[C@@H](C)N(c3ccnc([C@@H](C)O)n3)[C@@H](C)C2)n1`, with “inactive”; and `CCOC(=O)COC(=O)c1ccccc1C(=O)OCC`, with “inactive”; and `COc1cc(S(=O)(=O)O)c(C)cc1N=Nc1c(O)ccc2cc(S(=O)(=O)O)ccc12`, with “inactive”.
On the same count and under the same terms, with `O=C(CCC1CCN(Cc2ccccc2)CC1)c1ccc2c(c1)NCCCC2` the figure was 2.59 µM (active).
Turning to `CC1(C)S[C@@H]2[C@H](N=CN3CCCCCC3)C(=O)N2[C@H]1C(=O)O`, the Potency entry is “inactive”.
For `CCN(CC)CCOC(=O)C(c1ccccc1)c1ccccc1`, the Potency is 7.29 µM (active).
As for `COc1cccc(-c2ccc(/C=C\CN3CCCCCC3)cc2Cl)c1`, the Potency result was “inactive”.
For `CCCCN1C=CN(C)C1`, the activity, negative = inhibition is -10.9% [at 12.7 µM].
`CCC(=O)Nc1ccc(O)cc1`: the Potency result is “inactive”.
The same measure, in the same setting: with `c1ccc(CC2=NCCN2)cc1` the entry was “inactive”; with `C=CCOc1c(Br)cc(Br)cc1Br`, “inactive”; with `c1ccc(CNc2ncnc3nc[nH]c23)cc1`, “inactive”.
Still for that read-out and setting: then `CCN(CC)CCOc1ccc(C(O)(Cc2ccc(Cl)cc2)c2ccc(C)cc2)cc1` (stereo unspecified), with “inactive”.
Same read-out and setting: then `C=C1CC[C@H]2O[C@]2(C)CC[C@@H]2[C@@H]1CC2(C)C`, with “inactive”; and `CCCC(=O)C(=O)O`, with “inactive”.
For the compound `NC(Cc1ccc(Cl)cc1)C(=O)O` (stereo unspecified), the activity, negative = inhibition was -30.9% [at 0.233 µM].
On to `CCN(CC)c1cccc(C)c1`, for which the Potency result was “inactive”.
On the same count and under the same terms, with `NC(=O)CC[C@@H](N)C(=O)O` the entry was “inactive”.
The same measure, in the same setting: then `C=CC(OCC)OCC`, with “inactive”; and `O=C(CCN1CCN2CCCC2C1)N1c2ccccc2Sc2ccc(Cl)cc21` (stereo unspecified), with 8.94 µM (active); and `CCc1cccc(CC)c1N(COC)C(=O)CS(=O)(=O)O`, with “inactive”.
For the compound `COC(=O)NN`, the Potency entry is “inactive”.
For the compound `CCCCCCCCCCCCCCCCCC(=O)OCCCCCCCCCCCCCC(C)C`, the Potency result was “inactive”.
`CCCCCc1ccc(N)cc1`: the Potency entry is “inactive”.
Still for that read-out and setting: with `CCCCNc1c(C(=O)OCC)c(C)nc2c1cnn2CC` the entry was “inactive”; with `Cc1nc2n(c(=O)c1CCN1CCC(C(=O)c3ccc(F)cc3)CC1)CCS2`, 0.0041 µM (active); with `Cc1cc(=O)[nH]c(=O)[nH]1`, “inactive”.
